Experimental data as given in PubChem BioAssay AID1159580 (chemical genetic matrix, 2015).
Among all 5,500 compounds or so, about 2,000 (36%) were called active. Inconclusive results (about 18%) are left out. Rule as the data show it: active = normalized growth mostly below about 0.91 (no sharp cut-off); inconclusive = no clear call, values can overlap the other calls; inactive = mostly above about 0.92. The list shows a part of the results.

Assay: chemical genetic growth profiling, strain panel (AID 1159580);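 also: tested at 20 µM; growth read once vehicle control cultures reached saturation at 30 °C; 1 = growth at the plate median or of vehicle wells; lower values mean less growth of the strain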
Details: S. cerevisiae deletion strains, growth OD

Measured: normalized growth

COc1ccc(C(=O)CSC2=NCCc3ccccc32)cc1
inactive: locus YAR019C, strain CDC15, active compounds read low 0.975 | locus YBL105C, strain PKC1, active compounds read low 0.982 | locus YBR135W, strain CKS1, active compounds read low 0.959 | locus YBR136W, strain MEC1, active compounds read low 0.978 | locus YBR160W, strain CDC28, active compounds read low 0.974 | locus YDL017W, strain CDC7, active compounds read low 0.98 | locus YDL028C, strain MPS1, active compounds read low 0.97 | locus YDL101C, strain DUN1, active compounds read low 0.976 | locus YDL108W, strain KIN28, active compounds read low 0.968 | locus YDL132W, strain cdc53, active compounds read low 0.974 | locus YDL214C, strain PRR2, active compounds read low 0.999 | locus YDR052C, strain DBF4, active compounds read low 0.983 | locus YDR054C, strain cdc34, active compounds read low 0.978 | locus YDR226W, strain ADK1, active compounds read low 0.971 | locus YDR477W, strain SNF1, active compounds read low 1 | locus YER123W, strain YCK3, active compounds read low 1.02 | locus YER133W, strain GLC7, active compounds read low 1.01 | locus YFL009W, strain cdc4, active compounds read low 0.968 | locus YFL029C, strain CAK1, active compounds read low 0.972 | locus YFR003C, strain YPI1, active compounds read low 0.979 | locus YFR019W, strain FAB1, active compounds read low 1.04 | locus YFR028C, strain CDC14, active compounds read low 0.982 | locus YGR040W, strain KSS1, active compounds read low 1 | locus YGR052W, strain FMP48, active compounds read low 1.13 | locus YGR092W, strain DBF2, active compounds read low 0.984 | locus YHR030C, strain SLT2, active compounds read low 1.01 | locus YHR079C, strain IRE1, active compounds read low 1 | locus YHR082C, strain KSP1, active compounds read low 1.04 | locus YHR205W, strain SCH9, active compounds read low 0.938 | locus YIL147C, strain SLN1, active compounds read low 0.971 | locus YJL095W, strain BCK1, active compounds read low 0.969 | locus YJL128C, strain PBS2, active compounds read low 0.951 | locus YJL157C, strain FAR1, active compounds read low 0.995 | locus YJR016C, strain ILV3, active compounds read low 0.972 | locus YJR066W, strain TOR1 (second series), active compounds read low 1 | locus YJR066W, strain TOR1, active compounds read low 0.985 | locus YKL048C, strain ELM1, active compounds read low 1.03 | locus YKL067W, strain YNK1, active compounds read low 0.997 | locus YKL101W, strain HSL1, active compounds read low 0.98 | locus YKL193C, strain SDS22, active compounds read low 0.966 | locus YKL203C, strain TOR2, active compounds read low 1.05 | locus YLR113W, strain HOG1, active compounds read low 0.99 | locus YLR133W, strain CKI1, active compounds read low 1.01 | locus YLR403W, strain SFP1, active compounds read low 1.01 | locus YML070W, strain DAK1, active compounds read low 1 | locus YMR001C, strain CDC5, active compounds read low 0.962 | locus YMR205C, strain PFK2 (second series), active compounds read low 0.998 | locus YMR277W, strain FCP1, active compounds read low 0.968 | locus YNL006W, strain LST8, active compounds read low 0.969 | locus YNL020C, strain ARK1, active compounds read low 1.02 | locus YNL161W, strain CBK1, active compounds read low 0.964 | locus YNL183C, strain NPR1, active compounds read low 0.977 | locus YNL207W, strain RIO2, active compounds read low 0.977 | locus YNL222W, strain SSU72, active compounds read low 0.976 | locus YNL307C, strain MCK1 (second series), active compounds read low 1.02 | locus YOL078W, strain AVO1, active compounds read low 0.966 | locus YOL136C, strain PFK27, active compounds read low 1.02 | locus YOR061W, strain CKA2, active compounds read low 0.967 | locus YOR119C, strain RIO1, active compounds read low 1.07 | locus YOR231W, strain MKK1, active compounds read low 0.966 | locus YOR329C, strain SCD5, active compounds read low 0.982 | locus YPL031C, strain PHO85, active compounds read low 0.997 | locus YPL153C, strain RAD53, active compounds read low 1 | locus YPL204W, strain HRR25, active compounds read low 1.02 | locus YPL209C, strain IPL1, active compounds read low 0.973 | locus YPL256C, strain CLN2, active compounds read low 1.07 | locus YPR025C, strain CCL1, active compounds read low 0.97 | locus YPR106W, strain ISR1, active compounds read low 0.986 | locus YPR111W, strain DBF20, active compounds read low 0.97 | strain NNK1, active compounds read low 0.995 | strain TSCII, active compounds read low 0.964
